G9a block – G9a (human) methyltransferase inhibition | 350,000 tested, 8.8% active | Potency, µM (doses to about 102 µM), without a hit: top-dose activity, negative = inhibition, usual class: inhibitors | G9a H3K9 monomethylation, AlphaScreen, 2 h | Q96KQ7; also: % is scaled to controls: 0 for no effect and ±100 for the full control effect; nearly all actives have a fitted effect of over 75% in size
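Compounds were preincubated with 20 nM G9a for 15 min, after which biotinylated H3K9 peptide (500 nM) and SAM (20 uM) started a 2 h room-temperature reaction. Monomethylated product was quantified by antibody-based AlphaScreen chemiluminescence.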
Sfp PPTase inh – blocks B. subtilis Sfp PPTase activity. Q9F4F7. Biochemical Sfp PPTase activity, qHTS. Potency, µM, inactives show largest response in the series, negative = inhibition, actives largely listed as inhibitors. 310,000 tested, 3.5% active;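 also: the enzyme is Sfp with the accession as filed and its product quenches rhodamine fluorescence; 0% = enzyme reaction without inhibitor and -100% = no enzyme wells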
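Reaction rates are the 30-min fluorescence difference (ex 525, em 598 nm) in wells containing 15 nM Sfp, 5 uM rhodamine-CoA and 12.5 uM BHQ-2-YbbR at pH 7.6 with 10 mM MgCl2.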
JMJD2A Tudor inh – inhibitors of human JMJD2A Tudor domain; O75164; AlphaScreen JMJD2A-Tudor / H3K4me3 peptide binding; Potency, µM (series often up to 114 µM), for the others: top-dose activity change, negative = inhibition, usual class: inhibitors; 390,000 tested, 4.4% active; AID 504339; also: % is scaled to controls: 0 for no effect and ±100 for the full control effect; nearly all actives have a fitted effect of over 50% in size
BAZ2B block – blocks human BAZ2B | Potency, µM (series often up to 114 µM), inactives show at the highest dose activity change, negative = inhibition, hits mostly inhibitors | AID 504333 | Q9UIF8 | AlphaScreen BAZ2B-H3K14Ac peptide displacement | 360,000 tested, 4.4% active; also: % is scaled to controls: 0 for no effect and ±100 for the full control effect; nearly all actives have a fitted effect of over 60% in size
Target sequence (Q9UIF8 whole entry, looked up): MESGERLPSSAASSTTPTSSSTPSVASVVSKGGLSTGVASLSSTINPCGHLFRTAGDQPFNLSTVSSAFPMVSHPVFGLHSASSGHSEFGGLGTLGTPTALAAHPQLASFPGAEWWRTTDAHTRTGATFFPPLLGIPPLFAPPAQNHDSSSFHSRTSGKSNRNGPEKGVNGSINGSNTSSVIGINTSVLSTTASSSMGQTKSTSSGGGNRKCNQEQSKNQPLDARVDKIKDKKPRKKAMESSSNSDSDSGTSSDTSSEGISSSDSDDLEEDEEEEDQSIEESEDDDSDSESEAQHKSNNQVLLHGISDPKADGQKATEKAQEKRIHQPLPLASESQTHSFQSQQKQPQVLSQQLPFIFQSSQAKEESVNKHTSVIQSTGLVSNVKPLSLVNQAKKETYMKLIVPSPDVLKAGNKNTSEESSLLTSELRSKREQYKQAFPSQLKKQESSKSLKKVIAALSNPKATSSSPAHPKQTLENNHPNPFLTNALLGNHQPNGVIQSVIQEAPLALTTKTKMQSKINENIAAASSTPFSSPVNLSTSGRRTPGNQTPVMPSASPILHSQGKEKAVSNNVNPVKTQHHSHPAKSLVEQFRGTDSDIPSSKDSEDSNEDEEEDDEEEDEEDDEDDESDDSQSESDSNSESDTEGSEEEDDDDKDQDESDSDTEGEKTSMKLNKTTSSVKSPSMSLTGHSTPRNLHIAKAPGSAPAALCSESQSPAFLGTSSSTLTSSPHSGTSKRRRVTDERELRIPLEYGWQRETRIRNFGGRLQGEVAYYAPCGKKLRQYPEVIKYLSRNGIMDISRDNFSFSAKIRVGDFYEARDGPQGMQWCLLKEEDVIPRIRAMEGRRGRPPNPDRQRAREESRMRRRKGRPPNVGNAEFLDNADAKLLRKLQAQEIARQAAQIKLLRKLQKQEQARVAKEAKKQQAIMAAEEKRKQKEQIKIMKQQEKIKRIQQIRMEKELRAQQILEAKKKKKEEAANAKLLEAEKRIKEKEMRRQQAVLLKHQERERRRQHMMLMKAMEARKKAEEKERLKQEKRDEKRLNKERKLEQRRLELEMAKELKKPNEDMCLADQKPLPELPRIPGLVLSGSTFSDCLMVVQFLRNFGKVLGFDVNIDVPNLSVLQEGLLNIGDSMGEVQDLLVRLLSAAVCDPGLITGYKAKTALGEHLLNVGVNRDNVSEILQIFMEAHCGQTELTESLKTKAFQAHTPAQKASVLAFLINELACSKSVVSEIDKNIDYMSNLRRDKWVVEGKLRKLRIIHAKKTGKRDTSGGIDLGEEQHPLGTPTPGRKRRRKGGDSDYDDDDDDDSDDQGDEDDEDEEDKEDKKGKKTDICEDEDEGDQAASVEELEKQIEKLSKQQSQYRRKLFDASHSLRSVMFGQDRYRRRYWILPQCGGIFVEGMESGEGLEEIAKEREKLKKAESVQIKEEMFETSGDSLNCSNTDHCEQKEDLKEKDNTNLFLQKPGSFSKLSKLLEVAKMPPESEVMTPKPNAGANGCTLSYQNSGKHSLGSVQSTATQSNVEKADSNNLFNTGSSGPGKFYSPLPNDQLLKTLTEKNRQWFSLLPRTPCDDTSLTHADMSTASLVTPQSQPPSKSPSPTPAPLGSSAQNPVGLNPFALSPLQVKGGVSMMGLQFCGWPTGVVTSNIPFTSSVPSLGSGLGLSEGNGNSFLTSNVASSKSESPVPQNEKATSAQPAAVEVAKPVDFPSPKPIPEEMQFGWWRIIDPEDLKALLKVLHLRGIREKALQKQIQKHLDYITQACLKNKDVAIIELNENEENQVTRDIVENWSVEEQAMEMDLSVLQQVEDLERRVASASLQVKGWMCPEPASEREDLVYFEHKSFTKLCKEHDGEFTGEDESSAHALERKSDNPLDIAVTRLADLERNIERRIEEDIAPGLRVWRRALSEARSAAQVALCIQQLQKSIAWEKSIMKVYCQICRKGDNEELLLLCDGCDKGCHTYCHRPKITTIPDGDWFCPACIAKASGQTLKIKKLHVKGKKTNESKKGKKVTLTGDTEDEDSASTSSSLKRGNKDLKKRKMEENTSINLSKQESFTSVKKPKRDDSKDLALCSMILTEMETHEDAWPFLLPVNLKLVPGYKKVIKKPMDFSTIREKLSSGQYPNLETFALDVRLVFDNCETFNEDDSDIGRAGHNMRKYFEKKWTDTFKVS
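Protein-peptide AlphaScreen: BAZ2B 50 nM, b-H3K14Ac 50 nM, 1x PBS pH 7.4 + 0.01% Tween-20. Preincubation 30 min RT; cpd 30 min RT (top 110 uM); beads 20 min RT, light-protected.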
HP1b chromo inh – inhibitors of HP1-beta chromodomain binding to methylated histone tails | P83916 | AlphaScreen HP1-beta / biotin-H3K9me3 peptide binding | Potency, µM (series often up to 114 µM), without a hit: at the highest dose activity change, negative = inhibition, most hits filed as inhibitors | 390,000 tested, 0.56% active | AID 540317; also: nearly all actives have a fitted effect of over 70% in size
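Compound inhibition of the preformed complex between 50 nM HP1-beta and 50 nM biotinylated H3K9me3 peptide was read by AlphaScreen. Buffer was PBS pH 7.4 with 0.01% Tween-20. Incubations ran 30 min at room temperature, with 10 ug/mL donor/acceptor beads.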
L3MBTL1 block – inhibitors of human L3MBTL1; Q9Y468; AlphaScreen L3MBTL1–H3K9me1 peptide binding; Potency, µM (top dose mostly 57.1 µM), without a hit: at the highest dose activity, negative = inhibition, most hits filed as inhibitors; 230,000 tested, 0.66% active; AID 485360; also: % is scaled to controls: 0 for no effect and ±100 for the full control effect; nearly all actives have a fitted effect of over 60% in size
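AlphaScreen assay: L3MBTL1 (50 nM final) was preincubated 30 min at room temperature with biotinylated H3(1-15)K9me1 peptide (75 nM final), then 30 min with library compounds; streptavidin donor and nickel chelate acceptor beads (10 ug/mL final) added, 30 min dark.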
Numbers without * were called inactive; u = inconclusive; x = no result shown; ! = a repeat was not active; [ ] = remark or other dose. Shown are actives, neighbours in structure and some others; about 12% of the full set was active somewhere. Calls follow the shape of the dose curve; as a rule, active = well fitted curve in the direction sought with a large enough effect; inconclusive = small, poorly fitted or top-dose-only effect, or another doubt; inactive = no such curve, though single readings can be large; an effect the other way counts as inactive or inconclusive. Potency is read from the fitted curve at half-maximal effect.

SMILES	G9a block	Sfp PPTase inh	JMJD2A Tudor inh	BAZ2B block	HP1b chromo inh	L3MBTL1 block
CC(NCCc1ccc(S(N)(=O)=O)cc1)C(=O)NCCc1ccc(F)cc1 (stereo unspecified)	8%	-25%	25µM*	50µM*	u	x
COC(=O)c1cc(NS(=O)(=O)c2ccc(N3CCOCC3)c([N+](=O)[O-])c2)cc(C(=O)OC)c1	u	-2%	u	u	-4%	-3%
O=C(CCN1C(=O)c2ccccc2C1=O)N(CCO)Cc1ccccc1	8%[12.7 µM]	-3%	-6%	0%	70%	4%
Cc1cc(C)c(C#N)c(SCC(=O)OC2CCCCC2)n1	66%[59 µM]	-3%	111%	119%	183%	x
CCOC(=O)c1cccc(NC(=O)/C=C/c2cccc([N+](=O)[O-])c2)c1	16%[59 µM]	6%	-11%	4%	32%	0%
COc1ccccc1CN1CC2(CCN(S(C)(=O)=O)CC2)C1	1%[12.7 µM]	12%	x	x	x	x
C/C=C\C=C/C(=O)Nc1cccc(C2=NOC3(C2)C[C@H](C(N)=O)N(C(=O)CC)C3)c1 (stereo partly specified)	u	13µM*	u	0%	-39%	x
Cc1ccc(S(=O)(=O)Cn2nnnc2C(C(C)C)N2CCSCC2)cc1 (stereo unspecified)	35µM*	9%	-12%	2%	25%	-1%
CC(C)[C@H](N)c1nnc(SCc2ccc(Cl)cc2)o1	x	13%	14µM*	-1%	21%	1%
CSc1nc(SCC(=O)NCC2CCCO2)c2c3c(sc2n1)CN(C)CC3 (stereo unspecified)	u	14%	-29%	-1%	10%	x
O=C(O)C(c1ccccc1)N1C(=O)/C(=C\c2ccc(O)c(O)c2)SC1=S (stereo unspecified)	7.9µM*	-9%	20µM*	8.9µM*	25µM*	x
COc1cccc(-c2nn3c(-c4ccco4)nnc3s2)c1	45µM*	-17%	-19%	6%	25%	-8%
CCOC(=O)C1CCN(C(=O)c2ccccc2)C(CC)C1=O (stereo unspecified)	x	x	-11%	x	-2%	x
Cn1c(NCc2cc(Br)ccc2O)nc2ccccc21	17%	-22%	-9%	31%	30%	26%
O=C(Nc1ccc2oc(-c3cccnc3)nc2c1)c1ccc2c(c1)OCCO2	14µM*	-17%	89µM*	79µM*	-3%	-2%
O=c1[nH]c2ccc(Cl)cc2c(-c2ccccc2)c1SC(=S)N1CCCCC1	11µM*	14µM*	u	u	u	x
O=C(CNC(=O)C1CCCCC1)OCC(=O)c1ccc(Br)cc1	x	16%	-10%[57.1 µM]	3%	14%[57 µM]	x
CCOc1ccccc1CNC(=O)C1CCN(C(=O)N2CC(CC)Oc3ccc(C)cc32)CC1 (stereo unspecified)	-50%[59 µM]	x	-29%	u	18%	x
COc1cccc(C(=O)NC(=S)Nc2ccc(N3CCCC3)cc2)c1	8.9µM*	-4%	40µM*	13µM*	u	u
COc1ccc(C=O)cc1COc1ccc(NC(C)=O)cc1	x	x	-23%	x	x	x
O=C(CN1CCN(C(=O)C2CCCO2)CC1)Nc1ccc(Cl)c(Cl)c1 (stereo unspecified)	79µM*	11%	9%	-7%	34%	x
Cc1ccc(C2CC(=O)Oc3ccc(C(C)(C)C)cc32)cc1 (stereo unspecified)	78%	2%	x	x	x	x
COc1cccc(NC(=O)c2cc(-c3ccc(C)o3)nc3ccccc23)c1	8.9µM*	50µM*	56µM*	u	1%	x
O=C(O)CN1C(=O)/C(=C\c2cc(Br)ccc2OCc2ccc(F)cc2)SC1=S	45µM*	-4%	u	56µM*	u	x
Cc1cccc(NC(=O)CSc2nc(-c3cccs3)nc3cc(=O)[nH]n23)c1	-38%[59 µM]	x	u	79µM*	u	x
SMILES	G9a block	Sfp PPTase inh	JMJD2A Tudor inh	BAZ2B block	HP1b chromo inh	L3MBTL1 block
CC(=O)COC(=O)C1CCN(S(=O)(=O)c2cc([N+](=O)[O-])ccc2Cl)CC1	u	-5%	56µM*	50µM*	17%	28µM*
CCOc1ccc2oc(=O)cc(CN3CCN(Cc4ccc(F)cc4)CC3)c2c1	-1%[59 µM]	x	-24%	8%	19%	x
O=C(O)c1cccc(Nc2nc(C(F)(F)F)nc3ccccc23)c1	-1%[59 µM]	1%	-9%	-17%	20%	u
CN(C)c1ccc(C(CNS(=O)(=O)c2ccc(F)cc2)N2CCOCC2)cc1 (stereo unspecified)	-18%[59 µM]	x	-31%	-32%	10%	x
COc1ccc(N2CCN(C(=O)CN(c3ccc(OC)cc3)S(=O)(=O)c3ccccc3)CC2)cc1	40µM*	7%	u	u	-18%	x
CCOC(=O)c1nn(-c2cccc(Cl)c2)c2nc(CC(C)C)c(C#N)c(=O)n12	2%[59 µM]	1%	-5%	8%	23%	6%
Cc1ccc(N2CCN(C(=O)Nc3cccc([N+](=O)[O-])c3)CC2C)cc1 (stereo unspecified)	u	12%	u	56µM*	u	-9%[11.4 µM]
N#Cc1nc(-c2ccco2)oc1N1CCN(c2cccc(Cl)c2)CC1	u	-1%	u	25µM*	u	u
Clc1cccc(CSc2nnc(-c3cccnc3)n2Cc2ccco2)c1	u	50µM*	-19%	6%	9%	-8%
Cc1nc(SCc2ccc([N+](=O)[O-])cc2)n[nH]1	-9%[0.501 µM]	25%	1%	4%	13%	3%[2.29 µM]
COc1cc(C(=O)Nc2ccccc2OCc2cc(=O)n3c(C)csc3n2)cc(OC)c1OC	5%[59 µM]	x	-2%	1%	23%	x
N#Cc1nc(N(c2ccccc2)c2ccccc2)nc(-n2cccc2)n1	x	x	-23%[57.1 µM]	x	-8%[57 µM]	x
COC(=O)/C=C/c1ccc2c(c1)OCO2	11%	16%	-8%	0%	25%	28%
COC(C(=O)Nc1ccc(NC(=O)C(OC)c2ccccc2)cc1)c1ccccc1 (stereo unspecified)	50µM*	20%	3%	-10%	54%	5%
Cc1ccc(N(CC(O)Cn2c3ccccc3c3ccccc32)S(C)(=O)=O)cc1 (stereo unspecified)	17%[12.7 µM]	2%	-24%	-1%	7%	x
CN1CCN(C2Cc3ccccc3Sc3ccc(Cl)cc32)CC1 (stereo unspecified)	u	-23%	79µM*	-37%	-25%	-1%
NC(=O)c1sc2nccc(Nc3ccccc3)c2c1N	u	40µM*	u	-7%	-14%	-8%
CCCS(=O)(=O)c1nc(S(=O)(=O)c2ccc(C)cc2)c(NCC(C)C)s1	20%[59 µM]	x	-12%	0%	52%	x
Cc1cc(C)c2sc(N3CCN(C(=O)C4CC4)CC3)nc2c1	8%[59 µM]	x	-4%	-3%	26%	x
CC(=O)NC1C(=O)N(Cc2ccccc2)c2ccc(Br)cc21 (stereo unspecified)	40µM*	5%	-15%[11.4 µM]	-27%	-19%	x
CC(C(=O)OCC(=O)c1ccccc1)N1C(=O)c2ccccc2C1=O (stereo unspecified)	0%	-8%	-9%	0%	-9%	15%

High-throughput results deposited in PubChem by National Center for Advancing Translational Sciences (NCATS).
